Assay outcomes deposited in PubChem by several laboratories.
A selection: hits, their analogues and other compounds. The true share with any hit is near 3.6%.
Autofluor counter: compound fluorescence in toxin protease inhibitor counterscreen; fluorescence intensity (concentration not given with the values); 360,000 tested, 3.1% active; compound autofluorescence counterscreen, microsphere flow cytometry; active compounds read high; in the data active means fluorescence intensity above about 16000; inconclusive means no clear call, values can overlap the other calls
BoNT-A LC inh2: BoNT A light chain protease inhibition; AID 588499; 360,000 tested, 0.17% active; inhibition, % at 10 µM; multiplex microsphere protease substrate cleavage, flow cytometry; further: plate controls were buffer without enzyme for full effect and enzyme alone for no effect
MazF activator: activators of E. coli MazEF toxin-antitoxin RNase | activation, % at 20 µM | AID 504720 | 350,000 tested, 0.32% active | P0AE70 | FAM/BHQ RNA-DNA oligo cleavage fluorescence, 5 h; in the data active means activation above about 50%
Target sequence (P0AE70 whole entry, looked up): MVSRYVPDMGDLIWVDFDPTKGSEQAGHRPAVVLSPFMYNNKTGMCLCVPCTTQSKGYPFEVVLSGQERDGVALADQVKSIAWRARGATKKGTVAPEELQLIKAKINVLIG
BoNT F protease: blocks Botulinum neurotoxin F light chain protease; Multiplex microsphere protease cleavage assay, flow cytometry; inhibition, % at 10 µM; 360,000 tested, 0.22% active; in the data active means inhibition above about 35%, passing the limit was not always enough; inconclusive means no clear call, values can overlap the other calls; further: plate controls were buffer without enzyme for full effect and enzyme alone for no effect
Anthrax LF inh2: anthrax lethal factor protease inhibition; 360,000 tested, 0.12% active; AID 588501; multiplex microsphere protease cleavage assay, LF; inhibition, % at 10 µM; P15917; further: plate controls were buffer without enzyme for full effect and enzyme alone for no effect
Numbers without * were called inactive; ? = inconclusive; . = no result given; ! = not confirmed by another sample. Unless noted, no stated cut-off is given here; in the data, active means inhibition above about 30%; inconclusive means no clear call, values can overlap the other calls; inactive means below that.

SMILES	Autofluor counter	BoNT-A LC inh2	MazF activator	BoNT F protease	Anthrax LF inh2
COc1ccc(-c2cn3cccnc3n2)cc1NC(=O)c1ccc(Br)o1	20830*	0	1	-2	-2
O=C(NCc1cccc(Cl)c1)c1ccc(-n2ccnc2)c2ccoc12	3882	0	.	-1	5
COc1ccc(-c2cc(=O)oc3cc(OCC(=O)Nc4ccc(CCO)cc4)ccc23)cc1	4298	1	-21	2	1
COc1ccc(CN2C(=O)CCC2(C)c2nnnn2Cc2ccccc2)cc1OC (stereo not given)	4414	0	.	-2	3
Cc1ccc(S(=O)(=O)c2c(N)n(CCC(C)C)c3nc4ccccc4nc23)cc1	22605*	2	3	0	2
O=C(NCCS(=O)(=O)NCc1cccs1)c1ccccc1	3826	0	-8	-2	-5
Cc1ccnc(NC(=O)CCNC(=O)c2ccc(Br)cc2)c1	3875	0	1	0	-10
COc1ccc2[nH]c(=O)c(CN(CCc3ccccc3)C(C)=O)cc2c1	22156*	2	9	3	0
CCOC(=O)CSc1nc2cc3c(cc2cc1C)OCO3	4606	0	-1	-4	-1
COc1ccc(CNC(=O)C2CC(c3ccc(F)cc3)=NO2)cc1 (stereo not given)	22739*	1	4	2	-1
CCOc1ccc(CN2CCC(=O)NC2=O)cc1	17829*	6	6	4	-9
COc1ccc(C2=CC(c3ccc(F)cc3)n3nnnc3N2)cc1 (stereo not given)	5973	1	-4	-2	4
Cc1ncc(CC(=O)n2cc(C(=O)c3cc(F)ccc3O)cn2)s1	24032*	?	-8	-2	0
COc1ccc(C2CN=NC2C(=O)c2ccccc2)cc1 (stereo not given)	4496	5	-5	?	3
CCCCNc1cc(C)oc(=O)c1C(C)=O	21662*	6	1	6	-2
CC1(C(=O)O)CCCN(C(=O)C2(c3ccc(Cl)cc3)CCCC2)C1 (stereo not given)	2848	0	.	-10	-3
CC(=O)Nc1ccc(N2C(C(C)=O)=NN(c3ccccc3)C2c2cccs2)cc1 (stereo not given)	19872*	-1	-22	0	1
Cc1cccc(Nc2nnc(SCC(=O)c3c(N)n(C4CC4)c(=O)[nH]c3=O)s2)c1	6438	3	32	-1	-3
O=S(=O)(N=S(N1CCCCC1)N1CCCCC1)c1ccccc1	19826*	?	5	2	1
CC(C)C(=O)Nc1cccc(-c2cnc3ccccc3n2)c1	20196*	2	-3	0	-1
Cc1cccc(Cn2cc(/C=C/[N+](=O)[O-])c3ccccc32)c1	8917	28	-16	20	15
CC1(C)NC(=O)N(CC(O)COc2ccccc2C(=O)Nc2ccccc2)C1=O (stereo not given)	23718*	-3	1	-6	-2
Cc1ccc(Oc2nnc(-c3ccccc3)c3ccccc23)cc1	21278*	6	4	6	-4
CCOc1ccc(-n2cnnn2)cc1S(=O)(=O)NCc1ccccc1	13747	-1	7	-6	0
Cc1ccccc1C(=O)Nc1ccccc1-c1nnn(CC(=O)Nc2ccc3c(c2)OCCO3)n1	13670	8	-33	12	-4
SMILES	Autofluor counter	BoNT-A LC inh2	MazF activator	BoNT F protease	Anthrax LF inh2
CC(C)Cn1c(N)c(C(=O)COC(=O)CCNS(=O)(=O)c2ccccc2)c(=O)n(C)c1=O	6569	-1	10	-6	-2
COCCN(CCOC)C(=O)Nc1ccc(Cl)cc1	4911	0	0	-2	-1
CCOC(=O)c1nn(-c2ccc(C)c(C)c2)cc1O	23047*	-1	7	-1	1
CNc1nc(Cl)c(SC)c(NCc2cccc(OC)c2)n1	4483	-4	3	48*	-1
Cc1cnc(C(=O)Nc2ccc(C)c(S(=O)(=O)N3CCCCCC3)c2)cn1	5574	-2	3	1	-1
Cc1cccc(NC(=O)NCC(F)(F)F)n1	19660*	?	4	2	-9
Cc1cccc(C)c1OCC(=O)NCc1nnc(SCC(=O)NC2CCCCC2)n1C	22773*	?	4	-5	-5
COc1ccc([C@H]2N[C@]3(CCCN(Cc4ccco4)C3=O)[C@H]3C(=O)N(Cc4ccccc4)C(=O)[C@@H]23)cc1	3846	0	6	-9	-9
Cc1cc(C)n(-c2nc3ccccc3c(=O)n2OCc2ccc(F)cc2)n1	5261	-1	5	-20	1
Cc1ccccc1C(=O)NC1CCN(CC(=O)Nc2ccccc2Cl)CC1	3584	4	4	9	1
O=C(c1noc2c1CSc1ccccc1-2)N1CCN(c2ccc(Cl)cc2)CC1	5184	-1	6	3	-1
CC(C(=O)NC1CCCC1)N(C(=O)Cn1nnc(-c2ccc(F)cc2)n1)c1ccccc1F (stereo not given)	4115	1	-1	5	-3
CC(C)C[C@@H]1COc2cccc(N3CCSCC3)c2S(=O)(=O)N1	6052	1	.	-6	-1
Cc1ccc(NC(=O)c2cc(N3C(=O)C4CC=CCC4C3=O)ccc2N2CCCCC2)cc1 (stereo not given)	4187	0	0	-13	-3
CC(=O)c1c(O)cc(C)n(Nc2nc(C)cc(C)n2)c1=O	21656*	?	7	-3	-2
CC1(C)COC2(OC1)C(=O)N(CN1CCOCC1)c1ccccc12	4294	0	8	-6	-7
COc1ccc(CNS(=O)(=O)CCNC(=O)c2ccc(OC)cc2)cc1	5920	3	-5	-1	2
COc1ccc(C(=O)Nc2ccccc2-c2nnn(CC(=O)Nc3ccc4c(c3)OCCO4)n2)cc1	20699*	-1	-11	-1	0
O=C(Nc1cccc(F)c1)C1CCN(C(=O)c2ccc(Br)cc2)CC1	23473*	-1	-3	-1	1
C=CCN1C(=O)C(CC(=O)Nc2ccc(OC)cc2)N(Cc2ccco2)C1=S (stereo not given)	22980*	?	4	-1	1
CCOC(=O)c1c(CN2CCCCC2)oc2ccc(OC)cc12	19520*!	1	-6	0	0
Cc1ccccc1-c1ccc(/C=C2/SC(N3CCOCC3)=NC2=O)o1	4011	0	151*	?	-10
Cn1nc(C(C)(C)C)cc1C(=O)N1CCCC(c2cc(C(=O)Nc3ccccc3Cl)no2)C1 (stereo not given)	3713	0	.	0	-5
CCOc1cc(-c2noc(N)c2C#N)cc(OCC)c1OCC	4001	0	1	8	-5
Cc1ccccc1C(=O)NNC(=O)/C=C\C(=O)O	4008	-1	-3	-2	-4
CCC(CC)COC(=O)C(C#N)c1nc2ccccc2nc1N1CCN(CC)CC1 (stereo not given)	21646*	7	-7	3	10
CCn1c(CNC(=O)c2ccco2)nnc1SCC(=O)Nc1cc(C)c(C)cc1Br	22252*	?	3	0	1
Cc1nc2nc(Cc3ccccc3)nn2c(C)c1Cl	22300*	3	0	3	-3
